# Screening results deposited in PubChem BioAssay by The Scripps Research Institute Molecular Screening Center.
# Sampled rows, rich in hits. Any-hit rate of the full collection: about 2.9%.
# ADAM10 inh: human ADAM10 inhibitors, primary screen, biochemical, QFRET, HTS; recombinant ADAM10, EDANS/DABCYL FRET peptide cleavage, 3 h; inhibition, % at 7 µM; 370,000 compounds, 0.62% hits; AID 720582, 2013;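 active = inhibition above a per-campaign cutoff equal to the mean of compounds falling between control-based bounds plus 3 SD, cut at about 20% in these data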;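 also: 0% = DMSO wells while the 100% control is not disclosed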
# ADAM17 inh: ADAM17 inhibitors, primary screen, biochemical, QFRET | 370,000 compounds, 0.83% hits | inhibition, % at 6.95 µM | Disintegrin and metalloproteinase domain-containing protein 17 (Homo sapiens), P78536 | recombinant ADAM17, EDANS/DABCYL FRET peptide cleavage;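 active = inhibition above the mean of compounds lying between control limits plus 3 SD, set per campaign, cut at about 8.5% in these data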;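 also: 0% = DMSO-only wells as the low control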
# PLCb3 inh: human PLC-beta3 inhibitors, primary screen, biochemical, fluorescence | 370,000 compounds, 0.18% hits | inhibition, % at 12.2 µM | Purified PLC-beta3, fluorogenic substrate; in the data active = inhibition above about 11%;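 also: 0% = median of compound wells on plate and 100% = full blocker control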
# PLCg1 inh: PLC-gamma1 enzyme inhibitors, primary screen, biochemical, fluorescence, purified enzyme | 1-phosphatidylinositol 4,5-bisphosphate phosphodiesterase gamma-1 (Homo sapiens), P19174 | fluorogenic substrate | inhibition, % at 12.2 µM | 370,000 compounds, 0.84% hits; in the data active = inhibition above about 9.5%
# proKLK7 act: proKLK7 zymogen activators, primary screen, biochemical, fluorescence intensity; activation, % at 7 µM; purified proKLK7, EDANS-DABCYL substrate fluorescence; 100% is mature enzyme control, 0% vehicle; AID 652039, 2013; 370,000 compounds, 0.9% hits;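 active = activation above the mean of all tested compounds plus 3 SD, computed per campaign excluding outliers beyond control limits, cut at about 13% in these data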
# proKLK7 act conf: proKLK7 zymogen activators, confirmation, biochemical, fluorescence intensity, triplicate; shares compounds with proKLK7 act; purified proKLK7, EDANS-DABCYL substrate fluorescence; scaled: vehicle 0, mature enzyme 100; activation, % at 7 µM; 3,200 compounds, 68% hits; AID 686949, 2013;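 active = activation, as change over the incubation, above the mean of all tested compounds plus 3 SD, cut at about 13% in these data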
# EDANS interfere: EDANS-DABCYL substrate optical interference, artefact control for kallikrein-7 zymogen activator project, biochemical, fluorescence intensity, high throughput; no enzyme, 4 h; solvent 0%, active enzyme control 100%; shares compounds with proKLK7 act; AID 686952, 2013; 3,200 compounds, 80% hits; activation, % at 7 µM;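 active = activation above the all-compound mean plus 3 SD, ignoring values outside control-based bounds, cut at about 4.8% in these data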;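 also: value is the 4 h activation minus the activation read at time zero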
# EDANS interf: EDANS fluorescence interference in dose response, no enzyme; shares compounds with proKLK7 act; EDANS-DABCYL peptide fluorescence interference; EC50, µM; 250 compounds, 20% hits; AID 720493;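 active = compounds that raise the fluorescence signal in this interference counterscreen, with EC50 at or below 10 µM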;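 also: intact quenched peptide substrate alone read at 355 nm excitation and 520 nm emission; signal is fluorescence gain from T0 to T4 after four hours at room temperature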
# * marks the source's active call; other numbers are inactive results; i = inactive; . = no result given.
SMILES,ADAM10 inh,ADAM17 inh,PLCb3 inh,PLCg1 inh,proKLK7 act,proKLK7 act conf,EDANS interfere,others
O=c1c2ccccc2c(/C=N/c2n[nH]c(CCCO)n2)c(O)n1-c1ccccc1Cl,i,-245,i,-460,27*,5,5.8*,
O=C1CCC(=O)N1c1nc2n(n1)C(c1ccccc1)C=C(c1ccc(Br)cc1)N2 (stereo not given),-37,-14,i,-345,30*,64*,47*,
CCOC(=O)/C(=C(/C)N)C1CC(=O)NC1=O (stereo not given),-20,-8,-5,-6,33*,37*,37*,
Cc1ccc(-n2[nH]c(C)c(C=Nc3ccc4[nH]c(=O)[nH]c4c3)c2=O)cc1C,-122,-22,-3,-6,179*,186*,169*,
Cc1cccn2c(=O)c3cc(C#N)c(=NC(=O)c4ccco4)n(Cc4ccco4)c3nc12,i,-364,-374,-280,9,.,.,
Fc1ccc(-c2n[nH]c(=S)n2N=Cc2ccc(OCc3ccccc3)cc2)cc1,-1,3,-1,-3,0,.,.,
CCOC(=O)[C@@]12CCC3=C1N(CCC3)C(=O)[C@H](CC(=O)NCc1ccc(C)o1)C2,2,-3,1,0,-1,.,.,
C[C@H](O)[C@@H]1C(=O)N2CCc3c([nH]c4ccccc34)[C@@H]2C[C@@H]1N(C)C(=O)c1ccco1,i,i,i,i,51*,55*,60*,
COC(=O)COc1cc(C)cc2oc(=O)c(CC(=O)OC)c(C)c12,i,-180,-313,-267,74*,97*,99*,
O=C(NCc1ccco1)c1cc2ccc(O)cc2oc1=O,i,i,i,i,49*,58*,71*,
CCCCN(CC)CCNC(=O)c1cc2c(=O)n(CC)c3ccccc3c2s1,i,-256,-141,-96,14*,-1,-3,
CC1CN(C(=O)c2cc3c(=O)n4ccccc4nc3n2C)CC(C)O1 (stereo not given),i,i,i,i,79*,75*,71*,
COc1ccc(O)cc1CN1CCN(c2ncc(Cc3ccccc3)cn2)CC1,-7,8,-5,-2,0,.,.,
COC(=O)c1nc2n(n1)C(c1cccc(Cl)c1)C1=C(CCCC1=O)N2 (stereo not given),-18,-1,1,-3,20*,14*,19*,
CN(C)CCCNC(=O)C[C@H]1C[C@H](C(=O)N2CCOCC2)[C@@]2(C)c3[nH]c4cc(-c5ccco5)ccc4c3CCN2C1=O,-406,-119,-368,-300,54*,56*,57*,
COc1ccc(S[C@]2(C(=O)N3CCOCC3)CC(=O)N(C(=O)C3CC3)[C@@H]2c2ccc(OC)cc2)cc1,0,0,1,1,0,.,.,
O=C(NNC(=S)Nc1cccc(C(F)(F)F)c1)c1ccc(Cl)cc1Cl,16,6,-20,-22,0,.,.,
CC1(C)Oc2ccc(C(=O)N3CCCC3)cc2NC1=O,2,-2,1,2,0,.,.,
COC(=O)[C@]12C[C@H](CC(=O)NCc3ccc(C)o3)C(=O)N(Cc3cccc4ccccc34)C1=C[C@H](C(C)(C)C)O[C@@H]2C,5,4,3,1,1,.,.,
N#Cc1c(N)n(CCOC(=O)c2cccc([N+](=O)[O-])c2)c2nc3ccccc3nc12,-181,-51,-66,-48,83*,91*,88*,
O=C(Nc1cc([N+](=O)[O-])ccc1Cl)C(Sc1ccccc1)c1ccccc1 (stereo not given),10,5,2,-1,0,.,.,
CC(C)(C)c1ccc(-c2nnc3n2N=C(c2ccc(Cl)cc2)CS3)cc1,-4,-2,-1,0,0,.,.,
OC(c1ccc(F)cc1)c1nc(-c2cccc(C(F)(F)F)c2)cs1 (stereo not given),10,7,-4,0,1,.,.,
COc1ccccc1C1C2=C(CC(C)(C)CC2=O)Nc2nnnn21 (stereo not given),-28,-7,-1,-5,15*,22*,20*,
Cc1ccc(Cn2c(=N)c(C(=O)NCCN3CCOCC3)cc3c(=O)n4ccccc4nc32)cc1,i,-209,-163,-154,1,.,.,
SMILES,ADAM10 inh,ADAM17 inh,PLCb3 inh,PLCg1 inh,proKLK7 act,proKLK7 act conf,EDANS interfere,others
O=C(/C=C/c1cccs1)Nc1nccs1,-27,-11,-11,-8,15*,10,17*,
Oc1ccccc1C1OCC2(CO1)COC(c1ccccc1O)OC2 (stereo not given),-1,0,3,0,1,.,.,
CNC(=S)NNC(=O)c1cccn(Cc2ccc(Cl)cc2Cl)c1=O,-243,-46,-15,-15,15*,30*,42*,
CC(=O)Nc1cc(ON=C(C)C)cc([N+](=O)[O-])c1,0,0,0,0,0,.,.,
Cc1ccc(C2C=C(c3ccc4c(c3)OCO4)Nc3ncnn32)cc1 (stereo not given),-155,-54,i,i,15*,-15,9.2*,
COC(=O)C[C@H]1CC[C@H](NC(=O)c2ccc(F)cc2)[C@@H](CO)O1,-4,4,8,2,0,.,.,
O=C(CSCc1ccc(Br)cc1)Nc1ccc(S(=O)(=O)N2CCOCC2)cc1,-3,-3,4,0,0,.,.,
Cc1cc(=O)[nH]c(SCC(=O)NC2CCCCCC2)n1,-18,-5,-7,1,0,.,.,
Cc1ccccc1C=Nc1ccccc1C(N)=O,i,-319,-420,-403,18*,28*,29*,
CCCN(CCC)CCCNC(=O)c1cc2c(=O)n(CC)c3ccccc3c2s1,i,-219,-88,-62,19*,-8,-12,
CC(=O)N1CCN(C2=Nc3cccc4cccc2c34)CC1,-94,-34,i,-491,60*,22*,19*,EDANS interf=i
Cc1nn2c3ccccc3n(CCN3CCCCC3)c2nc1=O,-275,-83,i,-366,55*,8,12*,
COc1cc2c(cc1OC)CN(C(=O)NS(=O)(=O)c1ccc(C)cc1)CC2,-61,-17,-93,-66,20*,4,1,
CCOC(=O)c1cc2c(=O)n3ccccc3nc2n(CCCOC)c1=NC(=O)c1ccncc1,i,i,-378,-286,18*,4,4,
CCOC(=O)C1=C(C)N(CCC(=O)O)C(=O)NC1c1ccccc1Cl (stereo not given),5,-4,0,4,0,.,.,
Cc1ccccc1N/N=C/c1c(C)nc2ccccn12,-3,-4,-17,-10,0,.,.,
COCCCNC(=O)C[C@H]1C[C@H](C(=O)N2CCOCC2)[C@@]2(C)c3[nH]c4cc(-c5ccco5)ccc4c3CCN2C1=O,i,-163,i,i,82*,95*,130*,
